Measurements published in ChEMBL document CHEMBL1157539, “Thousands of chemical starting points for antimalarial lead identification” (Nature, 2010).
Values joined by “and” are separate entries in the source; they are usually repeats but may differ in a detail not shown here. Equal entries are not always repeated.

Tests used:
Type in all cases: functional
Plasmodium falciparum [1] = assay: GSK_TCMDC: Inhibition of Plasmodium falciparum 3D7 in whole red blood cells, using parasite LDH activity as an index of growth. Test compounds present at 2uM
Plasmodium falciparum [2] = assay: GSK_TCMDC: Inhibition of Plasmodium falciparum Dd2 in whole red blood cells, using parasite LDH activity as an index of growth. Test compounds present at 2uM
HepG2 = assay: GSK_TCMDC: Percent inhibition of human HepG2 cell line. Test compounds present at 10uM.

SMILES	Inhibition (Plasmodium falciparum [1])	Inhibition (Plasmodium falciparum [2])	Inhibition (HepG2)
O=C(CSc1cccc[n+]1[O-])c1ccc(Cc2ncc(C(F)(F)F)cc2Cl)s1	99%	0%	13%
Cc1cccc2nc(-c3cccc(-c4ccc(NC(=O)Nc5ccc(F)c(F)c5F)cc4)c3)[nH]c12	100%	100%	61%
N#Cc1ccccc1Sc1ccccc1C(=O)Nc1ccc2ccccc2n1	92%	85%	0%
CN(C(=O)C1(c2ccc(Cl)cc2)CC1)C1CCN(CCCCCNC(=O)/C=C/c2ccc(Cl)c(Cl)c2)CC1	88%	0%	91%
COc1ccc(C2N=C(N)N=C(N)N2c2ccc(Cl)cc2)cc1OC.Cl (centres undefined)	85%	4%	4%
Cl.c1ccc(-c2ccc3c(Nc4ccc5[nH]ccc5c4)ccnc3c2)nc1	91%	78%	11%
Fc1ccc2[nH]c(-c3cccc(-c4ccc(CN5CCC(CCN6CCCCC6)CC5)cc4)c3)nc2c1.O=C(O)C(F)(F)F	100%	100%	91%
CCOC(=O)c1ccc(N2CCN(c3cc(Cl)ccc3C)CC2)c(NC(=O)Nc2ccc(Cl)c(Cl)c2)c1	99%	99%	10%
OC1CCC(Nc2ccc3ncc(-c4ccc5ccccc5c4)n3n2)CC1 (centres undefined)	95%	94%	52%
O=C(/C=C/c1ccc(Cl)c(Cl)c1)NCCCCCN1CCC(NC(=O)Nc2ccc(F)c(Cl)c2)CC1	100%	11%	98%
COc1ccc2nccc([C@@H](O)CN3CCC(NCCOc4cc(C(F)(F)F)ccc4F)CC3)c2c1.O=C(O)C(=O)O	100%	83%	13%
Cc1cccc2nc(-c3ccc(-c4ccc(NC(=O)NCc5cccc(F)c5)cc4)s3)[nH]c12	100%	43%	70%
CN(C)S(=O)(=O)c1ccc(N2C(=O)C3C(C2=O)C2(c4ccccc4)C(=O)C3(c3ccccc3)C(c3ccccc3)=C2c2ccccc2)cc1 (centres undefined)	92%	63%	0%
COc1cc(Cc2cnc(N)nc2N)cc(OCCCCc2nnn[nH]2)c1OC	97%	0%	7%
CN(C)CCOc1cc(NC(=O)Nc2ccc(Cl)cc2C(F)(F)F)ccc1I	96%	16%	0%
CCc1cn2c3c(cc(C(=O)N[C@@H](Cc4cccc(F)c4)[C@H](O)CNC4CCOCC4)cc13)N(C)S(=O)(=O)CC2.O=CO	97%	97%	0%
CCc1cc(-c2onc(C)c2-c2cc3ccccc3o2)c(O)cc1OC	95%	33%	48%
Cc1nnsc1C(=O)Nc1cccc(-c2cccc(-c3nc4cccc(C)c4[nH]3)c2)c1	99%	80%	22%
Cl.N=C(N)c1ccc(C=CC(=O)NCC(O)CNC(=O)C=Cc2ccc(C(=N)N)cc2)cc1 (centres undefined)	90%	80%	0%

SMILES	Inhibition (Plasmodium falciparum [1])	Inhibition (Plasmodium falciparum [2])	Inhibition (HepG2)
Cc1ccc2[nH]c(C)cc(=NN=Cc3cccc(Cl)c3)c2c1	100%	98%	12%
Cc1ccc2c(c1)c(C1CCN(C(=O)c3ccc([N+](=O)[O-])o3)CC1)cn2C	97%	76%	0%
Cc1cccc(C)c1CNc1nc(N2CCOCC2)cc2c(C)c(C)[nH]c12.Cl	92%	64%	51%
COc1cccc(Nc2nnc(SCC(=O)NNC(=O)c3ccccn3)s2)c1	99%	95%	52%
O=C(NCc1ccc(Cl)c(Cl)c1)c1cc(CNC2CCNCC2)ccc1O	82%	2%	2%
O=[N+]([O-])c1ccc2ncnc(Nc3ccc(F)c(Cl)c3)c2c1	100%	65%	0%
Cc1cc(N(C)CCCN(C)C)nc(Nc2ccc(Cl)cc2)n1	100%	79%	7%
CCCCCCc1cc2cc(-c3csc(C=Cc4ccccc4)n3)c(=O)oc2cc1O	96%	75%	17%
COc1cc2c(cc1OC)CN(c1cc(N)c3cc(OC)c(OC)cc3n1)CC2.CS(=O)(=O)O	100%	99%	23%
O=C(/C=C/c1ccc(Cl)c(Cl)c1)NCCCCCN1CCCN(C(=S)Nc2cccc(Cl)c2)CC1	93%	7%	19%
C=C[C@H]1CN2CC[C@H]1C[C@H]2[C@H](O)c1ccnc2ccc(OC)cc12.Cl [QUININE HYDROCHLORIDE]	99% and 100%	79% and 99%	13% and 0%
CN(C)CCCSc1ccccc1NC(=O)C=Cc1ccccc1	85%	0%	0%
CC(C)C[C@H](NC(=O)c1cc2ccccc2s1)C(=O)N[C@H]1CCN(Cc2ccc(OCCN3CCNCC3)c3ccccc23)C1.O=C(O)C(F)(F)F	100%	96%	43%
CCOc1ccc2c(=NN=Cc3cccc(Cl)c3)cc(C)[nH]c2c1	93%	34%	0%
Cc1cc(=NN=Cc2ccc(Cl)cc2)c2ccccc2[nH]1	100%	87%	5%
COc1ccc(-c2nc(NC(=O)CS(=O)(=O)c3ccccc3)sc2C)cc1	99%	82%	7%
Cc1[nH]c2c(C)cccc2c1C1CCN(CCC2CCN(C(=O)/C=C/c3ccc(Cl)c(Cl)c3)CC2)CC1	100%	79%	67%
OC1(c2ccccc2)c2cc(Cl)ccc2OC1c1nc2c(Cl)ccc(Cl)c2o1 (centres undefined)	98%	89%	7%
Cc1nc(NC(=N)N)nc2cc3c(cc12)CCC3.Cl	90%	58%	17%
